# The supplement of paper PMC10849652
# About 7,900 targets were measured; listed, in parts, are those with a hit and a random draw of the rest. About 0.6% of all pairs of compound and target were hits. Unmarked numbers belong to inactive results.
# Compound: C[C@H](C1=CC=C(C=C1)C(=O)NC2=C3C=CNC3=NC=C2)N
# Experiment: log2 fold change, soluble protein after heating vs DMSO (PISA); higher = thermal stabilisation; K562 cells, 10 uM, 30 min; active = over 0.2 and 3.5 SD of the protein, either way, in both replicates (recomputed)
# Procedure, shortened: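 Soluble protein was quantified by TMTpro 16plex LC-MS/MS after channel sums were equalised. It was obtained as the supernatant after 21,000xg for 90 min from pooled aliquots of K562 cells (2×10^6 cells/mL, 10 μM compound, 30 min) heated for 3 min across 48°C-58°C and extracted in PBS with 0.5% NP-40 at 4°C. Thermal stability values are relative to control samples and come from duplicates. They are given as log2 fold changes.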
# Chain of UniProt Q13907 (Q13907 whole entry, looked up): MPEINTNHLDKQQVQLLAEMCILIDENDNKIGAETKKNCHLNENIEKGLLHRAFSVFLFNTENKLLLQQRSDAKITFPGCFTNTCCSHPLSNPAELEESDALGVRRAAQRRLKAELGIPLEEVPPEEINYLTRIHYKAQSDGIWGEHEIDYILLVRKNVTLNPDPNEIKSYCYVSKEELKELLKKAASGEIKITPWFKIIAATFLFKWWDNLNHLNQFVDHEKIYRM
# Chain of UniProt P08754 (P08754 whole entry, looked up): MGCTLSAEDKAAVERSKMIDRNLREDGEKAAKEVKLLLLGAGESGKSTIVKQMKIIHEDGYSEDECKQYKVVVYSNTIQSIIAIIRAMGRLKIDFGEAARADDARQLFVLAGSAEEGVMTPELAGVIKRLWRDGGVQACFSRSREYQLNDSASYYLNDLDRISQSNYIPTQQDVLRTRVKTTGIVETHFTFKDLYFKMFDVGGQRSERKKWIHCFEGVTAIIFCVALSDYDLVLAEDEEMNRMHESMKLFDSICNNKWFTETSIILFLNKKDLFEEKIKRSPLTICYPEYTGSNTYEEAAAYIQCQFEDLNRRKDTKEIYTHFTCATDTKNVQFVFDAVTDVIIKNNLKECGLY
# Chain of UniProt P50213 (P50213 whole entry, looked up): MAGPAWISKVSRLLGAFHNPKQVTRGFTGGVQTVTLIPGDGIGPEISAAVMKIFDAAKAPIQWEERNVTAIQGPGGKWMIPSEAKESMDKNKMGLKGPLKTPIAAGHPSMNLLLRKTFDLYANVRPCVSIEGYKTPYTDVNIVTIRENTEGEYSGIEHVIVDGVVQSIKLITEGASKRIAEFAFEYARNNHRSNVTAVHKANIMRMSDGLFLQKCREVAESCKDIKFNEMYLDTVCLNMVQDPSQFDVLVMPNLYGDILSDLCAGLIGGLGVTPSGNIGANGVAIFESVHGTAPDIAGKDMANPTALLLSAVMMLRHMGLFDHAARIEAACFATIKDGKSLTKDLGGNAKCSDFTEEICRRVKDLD
# Chain of UniProt Q00688 (Q00688 whole entry, looked up): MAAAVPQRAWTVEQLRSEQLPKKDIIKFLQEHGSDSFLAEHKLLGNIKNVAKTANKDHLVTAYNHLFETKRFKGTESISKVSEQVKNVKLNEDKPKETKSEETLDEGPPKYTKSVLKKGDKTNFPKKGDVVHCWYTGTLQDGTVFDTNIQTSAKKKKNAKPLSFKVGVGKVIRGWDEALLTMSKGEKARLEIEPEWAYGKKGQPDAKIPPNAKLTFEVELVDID
# Chain of UniProt Q9P2D3 (Q9P2D3 whole entry, looked up): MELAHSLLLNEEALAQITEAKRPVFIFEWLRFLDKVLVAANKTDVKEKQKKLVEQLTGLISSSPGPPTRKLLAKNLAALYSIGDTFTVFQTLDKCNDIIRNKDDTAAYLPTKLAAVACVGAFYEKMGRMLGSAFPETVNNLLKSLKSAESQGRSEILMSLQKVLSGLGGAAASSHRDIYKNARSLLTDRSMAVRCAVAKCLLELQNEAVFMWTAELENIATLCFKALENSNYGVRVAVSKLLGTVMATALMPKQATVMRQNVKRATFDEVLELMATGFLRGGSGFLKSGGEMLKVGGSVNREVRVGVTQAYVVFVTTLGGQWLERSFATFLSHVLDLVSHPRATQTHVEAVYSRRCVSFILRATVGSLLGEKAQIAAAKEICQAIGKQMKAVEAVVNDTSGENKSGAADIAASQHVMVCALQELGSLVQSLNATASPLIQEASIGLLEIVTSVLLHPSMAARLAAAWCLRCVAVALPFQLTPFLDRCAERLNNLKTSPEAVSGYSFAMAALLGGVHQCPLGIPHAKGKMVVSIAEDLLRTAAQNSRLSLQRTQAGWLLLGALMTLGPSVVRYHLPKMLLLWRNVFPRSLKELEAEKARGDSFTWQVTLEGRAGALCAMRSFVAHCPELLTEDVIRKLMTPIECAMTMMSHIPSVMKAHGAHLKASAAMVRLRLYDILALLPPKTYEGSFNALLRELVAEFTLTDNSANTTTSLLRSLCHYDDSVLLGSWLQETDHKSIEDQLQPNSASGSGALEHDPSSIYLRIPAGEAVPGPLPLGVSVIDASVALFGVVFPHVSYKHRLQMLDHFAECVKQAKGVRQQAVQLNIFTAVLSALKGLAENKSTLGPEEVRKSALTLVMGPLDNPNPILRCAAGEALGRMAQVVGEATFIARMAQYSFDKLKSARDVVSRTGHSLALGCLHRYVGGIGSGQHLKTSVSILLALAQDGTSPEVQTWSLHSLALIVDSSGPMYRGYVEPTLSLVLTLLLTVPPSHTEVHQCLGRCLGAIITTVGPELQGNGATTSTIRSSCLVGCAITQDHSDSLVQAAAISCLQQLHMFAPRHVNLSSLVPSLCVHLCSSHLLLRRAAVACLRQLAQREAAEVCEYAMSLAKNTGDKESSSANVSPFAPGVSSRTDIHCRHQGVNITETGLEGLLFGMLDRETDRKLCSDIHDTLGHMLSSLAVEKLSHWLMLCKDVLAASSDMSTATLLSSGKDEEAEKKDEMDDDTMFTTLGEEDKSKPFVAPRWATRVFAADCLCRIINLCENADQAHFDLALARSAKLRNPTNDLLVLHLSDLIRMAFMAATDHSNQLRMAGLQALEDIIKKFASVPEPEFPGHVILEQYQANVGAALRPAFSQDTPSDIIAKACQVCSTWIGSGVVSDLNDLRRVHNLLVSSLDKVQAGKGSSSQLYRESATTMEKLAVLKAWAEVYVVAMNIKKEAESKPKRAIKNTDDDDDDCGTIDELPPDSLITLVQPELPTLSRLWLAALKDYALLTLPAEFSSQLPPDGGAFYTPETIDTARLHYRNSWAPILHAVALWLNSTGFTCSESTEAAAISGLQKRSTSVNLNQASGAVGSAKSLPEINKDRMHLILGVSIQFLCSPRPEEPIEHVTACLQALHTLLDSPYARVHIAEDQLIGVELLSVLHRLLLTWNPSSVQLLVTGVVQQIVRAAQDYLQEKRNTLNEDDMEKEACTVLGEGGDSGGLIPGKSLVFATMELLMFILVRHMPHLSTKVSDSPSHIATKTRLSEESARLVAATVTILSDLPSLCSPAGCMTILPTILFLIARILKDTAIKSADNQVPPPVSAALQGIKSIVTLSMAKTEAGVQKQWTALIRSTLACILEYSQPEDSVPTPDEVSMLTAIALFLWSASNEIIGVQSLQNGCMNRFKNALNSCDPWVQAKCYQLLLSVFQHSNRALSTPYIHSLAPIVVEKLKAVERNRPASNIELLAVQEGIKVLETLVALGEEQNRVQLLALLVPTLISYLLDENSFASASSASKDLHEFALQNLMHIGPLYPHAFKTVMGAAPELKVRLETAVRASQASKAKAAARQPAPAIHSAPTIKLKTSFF
# Chain of UniProt Q92947 (Q92947 whole entry, looked up): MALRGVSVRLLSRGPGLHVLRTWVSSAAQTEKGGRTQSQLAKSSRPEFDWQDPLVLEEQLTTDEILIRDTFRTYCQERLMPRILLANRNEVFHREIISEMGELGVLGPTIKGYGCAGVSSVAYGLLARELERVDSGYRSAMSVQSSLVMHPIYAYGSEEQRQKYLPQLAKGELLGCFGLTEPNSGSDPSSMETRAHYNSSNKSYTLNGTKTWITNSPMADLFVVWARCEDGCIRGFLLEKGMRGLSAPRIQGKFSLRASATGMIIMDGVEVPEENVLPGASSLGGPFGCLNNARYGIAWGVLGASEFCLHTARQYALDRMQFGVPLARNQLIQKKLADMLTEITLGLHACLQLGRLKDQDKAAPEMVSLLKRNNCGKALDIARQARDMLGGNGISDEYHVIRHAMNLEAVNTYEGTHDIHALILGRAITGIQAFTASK
# Chain of UniProt P22087 (P22087 whole entry, looked up): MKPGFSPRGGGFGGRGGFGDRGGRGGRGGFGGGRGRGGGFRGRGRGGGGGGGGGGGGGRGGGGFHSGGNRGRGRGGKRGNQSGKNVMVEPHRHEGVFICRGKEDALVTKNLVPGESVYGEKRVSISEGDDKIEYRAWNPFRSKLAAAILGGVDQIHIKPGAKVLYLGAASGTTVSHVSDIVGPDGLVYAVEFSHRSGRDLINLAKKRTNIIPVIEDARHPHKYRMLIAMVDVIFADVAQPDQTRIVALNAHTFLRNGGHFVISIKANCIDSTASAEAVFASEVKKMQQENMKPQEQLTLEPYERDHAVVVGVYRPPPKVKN
# Chain of UniProt Q53R41 (Q53R41 whole entry, looked up): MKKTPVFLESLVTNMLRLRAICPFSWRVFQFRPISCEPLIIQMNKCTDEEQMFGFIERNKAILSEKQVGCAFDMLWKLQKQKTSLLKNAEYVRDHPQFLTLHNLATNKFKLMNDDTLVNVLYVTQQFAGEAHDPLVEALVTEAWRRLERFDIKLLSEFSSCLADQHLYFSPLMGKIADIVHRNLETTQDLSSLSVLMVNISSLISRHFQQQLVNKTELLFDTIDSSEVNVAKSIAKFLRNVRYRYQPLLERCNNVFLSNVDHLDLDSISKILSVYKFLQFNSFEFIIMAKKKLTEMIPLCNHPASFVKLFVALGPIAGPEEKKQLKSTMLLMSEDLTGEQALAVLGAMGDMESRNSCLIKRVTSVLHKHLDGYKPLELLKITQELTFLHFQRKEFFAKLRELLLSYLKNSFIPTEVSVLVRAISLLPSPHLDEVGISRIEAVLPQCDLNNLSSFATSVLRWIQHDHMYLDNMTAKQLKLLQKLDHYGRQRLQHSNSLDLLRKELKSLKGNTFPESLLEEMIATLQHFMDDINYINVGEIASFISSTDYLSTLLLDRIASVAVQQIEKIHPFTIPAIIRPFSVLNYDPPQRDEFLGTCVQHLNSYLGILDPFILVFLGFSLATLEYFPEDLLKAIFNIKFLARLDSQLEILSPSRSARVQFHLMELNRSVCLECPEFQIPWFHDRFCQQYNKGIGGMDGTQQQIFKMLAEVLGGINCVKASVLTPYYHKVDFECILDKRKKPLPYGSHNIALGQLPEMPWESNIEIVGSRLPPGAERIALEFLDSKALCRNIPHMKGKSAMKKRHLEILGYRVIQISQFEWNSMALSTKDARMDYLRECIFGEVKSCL
# Chain of UniProt Q9Y3D6 (Q9Y3D6 whole entry, looked up): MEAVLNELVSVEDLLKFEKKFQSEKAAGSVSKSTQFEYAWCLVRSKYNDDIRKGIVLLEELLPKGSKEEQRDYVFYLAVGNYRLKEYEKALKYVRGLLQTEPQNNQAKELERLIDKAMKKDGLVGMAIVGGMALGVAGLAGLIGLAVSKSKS
row,Target,log2 fold change
1,GTF3C4 (UniProt Q9UKN8),-0.015
2,HEATR5B (UniProt Q9P2D3),0.103
3,IDI1 isoform 2 (UniProt Q13907),-0.018
4,HP1BP3 (UniProt Q5SSJ5),0.163
5,GSK3A (UniProt P49840),0.015
6,GNAI3 (UniProt P08754),0.003
7,GUSB (UniProt P08236),0.063
8,GEMIN5 (UniProt Q8TEQ6),0.02
9,FASTKD1 (UniProt Q53R41),-0.027
10,GNAS (UniProt Q5JWF2),-0.031
11,GOLGB1 isoform 2 (UniProt Q14789),0.19
12,HEXB (UniProt P07686),-0.021
13,H2AFX (UniProt P16104),0.479
14,GCDH (UniProt Q92947),-0.032
15,FIS1 (UniProt Q9Y3D6),-0.286 (active)
16,FKBP3 (UniProt Q00688),-0.076
17,FBXO7 (UniProt Q9Y3I1),-0.023
18,HIP1R (UniProt O75146),0.026
19,IDH3A (UniProt P50213),-0.046
20,HMGB3 (UniProt O15347),-0.071
21,FBL (UniProt P22087),0.379
22,GAB2 (UniProt Q9UQC2),0.033
23,FDPS (UniProt P14324),0.117
24,HTATIP2 isoform 3 (UniProt Q9BUP3),-0.145
